# Results filed as inconclusive are left out. Where a call stands in place of a potency, no number is given. Active and inactive are the calls of the source. Unless noted, calls come from the whole dose curve; as a rule, active = well fitted curve in the direction sought with a large enough effect; inconclusive = small, poorly fitted or top-dose-only effect, or another doubt; inactive = no such curve, though single readings can be large; an effect the other way counts as inactive or inconclusive.
# Key:
# [1] = qHTS assay to identify small molecule inhibitors of chordoma cells - UCH-1 (AID 1259355); note: nearly all actives have a fitted effect of over 55% in size; note: potency is the fitted concentration of half-maximal effect
# How it was run: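 800 cells/well, overnight attach; compounds pinned at 15 concs, then auranofin/camptothecin/doxorubicin/rubitecan/topotecan combo added; 48hr 37 C, 5% CO2; CellTiter-Glo, 30min RT, luminescence.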
# [2] = qHTS assay to identify small molecule inhibitors of chordoma cells - UCH-2 (AID 1259356); note: potency is the fitted concentration of half-maximal effect
# [3] = P-glycoprotein substrates identified in KB-8-5-11 adenocarcinoma cell line, qHTS therapeutic library screen (AID 1346987); note: nearly all actives have a fitted effect of over 65% in size; note: potency is the fitted concentration of half-maximal effect
# How it was run: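 Compounds are pinned in dose-response onto KB-8-5-11 cells (500 cells/well, colchicine-free medium) and left 72 h at 37 degree C. CellTiter-Glo luminescence then yields AC50 values.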
# [4] = qHTS profiling of the MIPE4 collection as inhibitors of Plasmodium falciparum (DD2) proliferation (Rep 2) (AID 743346; call rule not given here); conditions: P. falciparum Dd2 in erythrocytes, SYBR Green DNA, 72 h; at 28.5 µM (top of the series) unless noted
# How it was run: (§1)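 Parasite DNA was quantified by SYBR Green I fluorescence (ex 485, em 535 nm) after overnight lysis in saponin/Triton buffer at room temperature. Cultures at 0.3% parasitemia and 2.5% hematocrit were first exposed to compound for 72 h at 37 C; signals were normalised to artemisinin (0.29 uM) and vehicle wells.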
# [5] = qHTS profiling of the MIPE4 collection as inhibitors of Plasmodium falciparum (HB3) proliferation (AID 743347; call rule not given here); conditions: P. falciparum HB3 in erythrocytes, SYBR Green DNA, 72 h; at 28.5 µM (top of the series) unless noted
# How it was run: as §1
smiles,measurement,setting,value
CO[C@@H]1[C@@H](O[C@@H]2O[C@H](C)[C@@H](O[C@H]3C[C@@](C)(O)[C@@H](O)[C@H](C)O3)[C@H](N(C)C)[C@H]2O)[C@@H](CC=O)C[C@@H](C)[C@@H](O[C@@H]2CC[C@H](N(C)C)[C@@H](C)O2)/C=C/C=C/C[C@@H](C)OC(=O)C[C@H]1O,Potency,[1],inactive
same,Potency,[2],inactive
CC(C)(C)NC(=O)[C@@H]1C[C@@H]2CCCC[C@@H]2CN1C[C@@H](O)[C@H](Cc1ccccc1)NC(=O)[C@H](CC(N)=O)NC(=O)c1ccc2ccccc2n1,Potency,[1],inactive
same,Potency,[3],inactive
Cc1cc(C(=O)NNCc2ccccc2)no1,Potency,[1],inactive
same,Potency,[2],inactive
COC(=O)C1=C(C#N)NC(C)=C(C(=O)OC(C)C)C1c1cccc([N+](=O)[O-])c1 (centres undefined),Potency,[1],inactive
same,Potency,[2],inactive
COc1ccc(C[C@H](N)C(=O)N[C@H]2[C@@H](O)[C@H](n3cnc4c(N(C)C)ncnc43)O[C@@H]2CO)cc1,Potency,[1],11.2 µM (active)
same,Potency,[3],inactive
CC[C@H]1OC(=O)[C@H](C)[C@@H](O[C@H]2C[C@@](C)(OC)[C@@H](O)[C@H](C)O2)[C@H](C)[C@@H](O[C@@H]2O[C@H](C)C[C@H](N(C)C)[C@H]2O)[C@](C)(O)C[C@@H](C)/C(=N\OCOCCOC)[C@H](C)[C@@H](O)[C@]1(C)O,Potency,[1],inactive
same,Potency,[2],inactive
same,Potency,[3],inactive
C[C@]12O[C@H](C[C@]1(O)CO)n1c3ccccc3c3c4c(c5c6ccccc6n2c5c31)CNC4=O,Potency,[1],11.2 µM (active)
same,Potency,[2],10.3 µM (active)
same,Potency,[3],4.61 µM (active)
Cc1ccccc1OCC(O)CNCCOc1ccc(C(N)=O)cc1 (centres undefined),Potency,[1],inactive
same,Potency,[2],inactive
C#CCOc1ccc2c(C)cc(=O)oc2c1,Potency,[1],inactive
same,Potency,[2],inactive
same,Potency,[3],inactive
COC(F)(F)C(Cl)Cl,Potency,[1],inactive
same,Potency,[2],inactive
CCN(CC)Cc1cc(Nc2ccnc3cc(Cl)ccc23)ccc1O,"parasite growth, % of control (lower = inhibition)",[4],11.1% [at 9.64 µM]
same,"growth, % of control",[5],3.47% [at 9.64 µM]
same,Potency,[1],inactive
same,Potency,[2],inactive
CC[C@@]1(O)C(=O)OCc2c1cc1n(c2=O)Cc2cc3c([N+](=O)[O-])cccc3nc2-1,Potency,[1],0.794 µM (active)
same,Potency,[3],16.4 µM (active)
CC[C@@H](C(=O)[C@@H](C)[C@@H](O)[C@H](C)CCc1ccc(C)c(O)c1C(=O)O)[C@H]1O[C@](CC)([C@H]2CC[C@](O)(CC)[C@H](C)O2)C[C@@H]1C,Potency,[2],inactive
CCCCCCCCCCCC[n+]1ccc2ccccc2c1,Potency,[2],25.9 µM (active)
same,Potency,[3],inactive
O=C(O)CCC(=O)C(=O)O,Potency,[2],inactive
same,Potency,[3],inactive
COc1cc([C@@H]2c3cc4c(cc3[C@@H](O[C@@H]3O[C@@H]5CO[C@@H](C)O[C@H]5[C@H](O)[C@H]3O)[C@H]3COC(=O)[C@H]23)OCO4)cc(OC)c1O,Potency,[1],inactive
same,Potency,[3],inactive
CCN(CC)CCOc1ccc(-c2nc3cc(Cl)ccc3s2)cc1,Potency,[1],inactive
same,Potency,[3],18.4 µM (active)
CC(=O)OCC(=O)[C@@]12OC3(CCCC3)O[C@@H]1C[C@H]1[C@@H]3CCC4=CC(=O)C=C[C@]4(C)[C@@]3(F)[C@@H](O)C[C@@]12C,Potency,[2],inactive
same,Potency,[3],inactive
CCCC(=O)Nc1ncnc2c1ncn2[C@@H]1O[C@@H]2COP(=O)(O)O[C@H]2[C@H]1OC(=O)CCC,Potency,[2],inactive
same,Potency,[3],inactive
CC(C)C(=O)OCC(=O)[C@@]12O[C@H](C3CCCCC3)O[C@@H]1C[C@H]1[C@@H]3CCC4=CC(=O)C=C[C@]4(C)[C@H]3[C@@H](O)C[C@@]12C,Potency,[2],inactive
C[C@@H]1CCC2[C@@H](C)[C@@H](O)O[C@@H]3O[C@@]4(C)CC[C@@H]1[C@@]23OO4 (some centres undefined),"parasite growth, % of control (lower = inhibition)",[4],10.6%
same,"growth, % of control",[5],6.11%
same,Potency,[1],inactive
same,Potency,[3],10.3 µM (active)
CC1(C)C(C=C(Cl)Cl)C1C(=O)OCc1cccc(Oc2ccccc2)c1 (centres undefined),Potency,[2],inactive
same,Potency,[3],inactive
CC(=O)OCC(=O)[C@@]1(O)CC[C@H]2[C@@H]3C[C@H](C)C4=CC(=O)C=C[C@]4(C)[C@H]3[C@@H](O)C[C@@]21C,Potency,[2],inactive
same,Potency,[3],inactive
CO[C@H]1C[C@@H]2CC[C@@H](C)[C@@](O)(O2)C(=O)C(=O)N2CCCC[C@H]2C(=O)O[C@H]([C@H](C)C[C@@H]2CC[C@@H](OCCO)[C@H](OC)C2)CC(=O)[C@H](C)/C=C(\C)[C@@H](O)[C@@H](OC)C(=O)[C@H](C)C[C@H](C)/C=C/C=C/C=C/1C,Potency,[2],inactive
C[C@H](CCC(=O)O)[C@H]1CC[C@H]2[C@@H]3[C@H](O)C[C@@H]4C[C@H](O)CC[C@]4(C)[C@H]3CC[C@]12C,Potency,[2],inactive
same,Potency,[3],inactive
